What all share (assay): growth (OD600 after 10 h); higher = more growth (less inhibition)
For experiment [1], the system named is E. coli TESEC Alr+ wild-type control. Conditions: compound 0.1 mM; raw OD600 reference: median of DMSO wells 0.241, cell-free background 0.041. How it is done: (§1)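 TESEC Mtb Alr E. coli, or the Alr+ wild-type control, in 384-well plates with Prestwick library compounds at 0.1 mM and 1% DMSO, across arabinose induction levels of 1E3 to 1E7 nM. Growth is read as OD600 after 10 h at 37 °C in triplicate biological replicates.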

The subject of experiment [2] is E. coli TESEC Mtb Alr. Conditions: compound 0.1 mM. How it is done:
as §1

Experiment [3] concerns E. coli TESEC Mtb Asd. The note with it: compound 0.1 mM. Here is the method: (§2)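 TESEC E. coli strains in which the native enzyme is deleted and replaced by arabinose-inducible Mtb Asd, DapB, CysH or TrpD, each grown in its selective medium. Strains were screened against the Prestwick library at 0.1 mM and 1% DMSO in 384-well format at low and high arabinose induction. Growth is read as OD600 after 10 h in triplicate.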

For experiment [4], the system named is E. coli TESEC Mtb Alr. The note with it: compound 0.1 mM. How it is done:
(§3)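 TESEC Mtb Alr E. coli (ΔaraC ΔtolC ΔentC Δalr ΔdadX, arabinose-inducible Mtb Alr) or the Alr+ wild-type control strain, grown in defined M9-fructose medium without D-alanine in 96-well plates with Prestwick library compounds at 0.1 mM and 1% DMSO. Low Alr induction is 0.1 µM arabinose and high induction is 10 mM arabinose.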
This is another data set of the same source.

The test system of experiment [5] is E. coli TESEC Mtb DapB. The note with it: compound 0.1 mM. How it is done: as §2
The subject of experiment [6] is E. coli TESEC Alr+ wild-type control. Conditions: compound 0.1 mM; raw OD600 reference: median of DMSO wells 0.49, cell-free background 0.052. Here is the method: as §3
Setting [7] is: arabinose 1000 nM, raw OD600 reference: median of DMSO wells 0.294, cell-free background 0.041.
[8] abbreviates: arabinose 10000 nM, raw OD600 reference: median of DMSO wells 0.264, cell-free background 0.041.
Setting [9] is: arabinose 100000 nM, raw OD600 reference: median of DMSO wells 0.201, cell-free background 0.041.
Where [10] appears, read: arabinose 1000000 nM, raw OD600 reference: median of DMSO wells 0.193, cell-free background 0.041.
[11] abbreviates: arabinose 10000000 nM, raw OD600 reference: median of DMSO wells 0.146, cell-free background 0.041.
[12] abbreviates: arabinose induction (level): High, raw OD600 reference: median of DMSO wells 0.331, cell-free background 0.041.
Where [13] appears, read: arabinose induction (level): Low, raw OD600 reference: median of DMSO wells 0.417, cell-free background 0.041.
The mark [14] stands for this setting: arabinose 100 nM, raw OD600 reference: median of DMSO wells 0.413, cell-free background 0.052.
[15] abbreviates: arabinose 10000000 nM, raw OD600 reference: median of DMSO wells […], cell-free background 0.052.
Setting [16] is: arabinose induction (level): High, raw OD600 reference: median of DMSO wells […], cell-free background 0.041.
Setting [17] is: arabinose induction (level): Low, raw OD600 reference: median of DMSO wells 0.227, cell-free background 0.041.

Where a name gives a salt, the structure may show the parent alone. ± gives the standard deviation of the averaged measurements.

Take `C[C@]12CCC(=O)C(O)=C1CC[C@@H]1[C@@H]2CC[C@]2(C)C(=O)CC[C@@H]12` [Formestane]: the growth was determined as 0.115 ± 0.0066 in experiment [1]; 0.182 ± 0.011 in experiment [2] (setting [7]); 0.228 ± 0.014 in experiment [2] (setting [8]); 0.1 ± 0.0018 in experiment [2] (setting [9]); 0.0848 ± 0.0012 in experiment [2] (setting [10]); 0.1103 ± 0.00057 in experiment [2] (setting [11]). Also, the growth in experiment [3] (setting [12]) stood at 0.13 ± 0.017; in experiment [3] (setting [13]), 0.25 ± 0.052; in experiment [4] (setting [14]) it was 0.373 ± 0.025; in experiment [4] (setting [15]) it was 0.133 ± 0.017.

Take `O=C(CCCN1CCC(n2c(=O)[nH]c3ccccc32)CC1)c1ccc(F)cc1` [Benperidol]: the growth in experiment [1] stood at 0.181 ± 0.0021; in experiment [3] (setting [12]), 0.357 ± 0.062; in experiment [3] (setting [13]) it was 0.434 ± 0.086; in experiment [5] (setting [16]) it was 0.187 ± 0.026; in experiment [5] (setting [17]), 0.21 ± 0.0039; in experiment [4] (setting [14]) it was 0.411 ± 0.016. In experiment [4] (setting [15]), the growth was found to be 0.26 ± 0.02.

Turning to `C#C[C@]1(O)CC[C@H]2[C@@H]3CCC4=CC(=O)CC[C@]4(C)[C@H]3CC[C@@]21C` [Ethisterone], the growth turned out to be 0.237 ± 0.0043 in experiment [1]; 0.344 ± 0.057 in experiment [3] (setting [12]); 0.41 ± 0.063 in experiment [3] (setting [13]); 0.408 ± 0.0092 in experiment [4] (setting [14]); 0.39 ± 0.055 in experiment [4] (setting [15]).

Turning to `C#C[C@]1(O)CC[C@H]2[C@@H]3CCC4=CC(=O)CCC4=C3C=C[C@@]21CC` [Gestrinone], the growth came to 0.13 ± 0.0014 in experiment [1]; 0.195 ± 0.02 in experiment [2] (setting [7]); 0.18 ± 0.0068 in experiment [2] (setting [8]); 0.173 ± 0.0028 in experiment [2] (setting [9]); 0.105 ± 0.011 in experiment [2] (setting [10]); 0.134 ± 0.0068 in experiment [2] (setting [11]). In addition, the growth came out at 0.216 ± 0.065 in experiment [3] (setting [12]), 0.253 ± 0.12 in experiment [3] (setting [13]), 0.374 ± 0.0073 in experiment [4] (setting [14]) and 0.165 ± 0.03 in experiment [4] (setting [15]).

With `CN(C)[C@@H]1C(=O)C(C(N)=O)=C(O)[C@@]2(O)C(=O)C3=C(O)c4c(O)ccc(Cl)c4[C@@](C)(O)[C@H]3C[C@@H]12` [Chlortetracycline hydrochloride], the growth in experiment [1] is 0.03933 ± 0.00031; in experiment [3] (setting [12]) it was 0.0499 ± 0.0023; in experiment [3] (setting [13]), 0.0479 ± 0.00061; in experiment [5] (setting [16]) it was 0.0465 ± 0.0014; in experiment [5] (setting [17]) it was 0.0507 ± 0.0031; in experiment [4] (setting [14]), 0.0524 ± 0.00066. This compound returned a growth in experiment [4] (setting [15]) of 0.0506 ± 0.00035.

With `C=C(C)[C@@H]1[C@H]2OC(=O)[C@@H]1[C@]1(O)C[C@H]3O[C@]34C(=O)O[C@H]2[C@]14C` [Picrotoxinin], the growth turned out to be 0.253 ± 0.0051 in experiment [1]; 0.314 ± 0.023 in experiment [2] (setting [7]); 0.2631 ± 0.002 in experiment [2] (setting [8]); 0.215 ± 0.023 in experiment [2] (setting [9]); 0.186 ± 0.0029 in experiment [2] (setting [10]); 0.138 ± 0.0029 in experiment [2] (setting [11]). The growth in experiment [3] (setting [12]) was 0.343 ± 0.016; in experiment [3] (setting [13]), 0.461 ± 0.003; in experiment [4] (setting [14]) it was 0.401 ± 0.011; in experiment [4] (setting [15]), 0.351 ± 0.0093.

With `CC(C)c1c(CN(C)C(C)Cc2ccccc2)n(C)n(-c2ccccc2)c1=O` (stereo not given) [Famprofazone], the growth in experiment [1] came out at 0.219 ± 0.0093; in experiment [3] (setting [12]) it was 0.425 ± 0.02; in experiment [3] (setting [13]), 0.486 ± 0.087; in experiment [4] (setting [14]) it was 0.406 ± 0.0053; in experiment [4] (setting [15]), 0.269 ± 0.0074.

Take `CCOC(=O)c1cncn1[C@H](C)c1ccccc1` [Etomidate]: the growth came out at 0.202 ± 0.0032 in experiment [1]; 0.244 ± 0.0088 in experiment [2] (setting [7]); 0.275 ± 0.013 in experiment [2] (setting [8]); 0.214 ± 0.03 in experiment [2] (setting [9]); 0.181 ± 0.01 in experiment [2] (setting [10]); 0.14 ± 0.0078 in experiment [2] (setting [11]). For the same compound, the growth in experiment [3] (setting [12]) was 0.43 ± 0.029; in experiment [3] (setting [13]), 0.378 ± 0.076; in experiment [4] (setting [14]) it was 0.41 ± 0.0073; in experiment [4] (setting [15]), 0.341 ± 0.0035.

Turning to `C[C@@H]1CN([C@H]2CC[C@](C#N)(c3ccc(F)cc3)CC2)CC[C@]1(C(=O)O)c1ccccc1` [Levocabastine hydrochloride], the growth in experiment [1] came out at 0.215 ± 0.0053; in experiment [3] (setting [12]), 0.212 ± 0.033; in experiment [3] (setting [13]) it was 0.384 ± 0.03; in experiment [6] it was 0.49 ± 0.026; in experiment [4] (setting [14]), 0.404 ± 0.017; in experiment [4] (setting [15]), 0.321 ± 0.022.

For `C#CCN(C)[C@H](C)Cc1ccccc1` [Selegiline hydrochloride], the growth in experiment [1] worked out at 0.251 ± 0.0044; in experiment [3] (setting [12]), 0.291 ± 0.064; in experiment [3] (setting [13]), 0.391 ± 0.016; in experiment [4] (setting [14]), 0.405 ± 0.017; in experiment [4] (setting [15]), 0.342 ± 0.017.

(Values after the supplement of paper PMC9262897, “Low-cost anti-mycobacterial drug discovery using engineered E. coli” (Nature Communications, 2022).)
